Laboratory results: PubChem BioAssay AID1159580 (chemical genetic matrix, 2015)
“And” between values parts separate entries of the source, which are not always exact repeats. Equal entries are not always repeated. Screen size: about 5,500 compounds; about 2,000 (36%) were called active. Inconclusive results (about 18%) are left out. No stated cut-off is given here; in the data, active means normalized growth mostly below about 0.91 (no sharp cut-off); inconclusive means no clear call, values can overlap the other calls; inactive means mostly above about 0.92. The list shows a part of the results.

Assay: chemical genetic growth profiling, strain panel (AID 1159580);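 further: tested at 20 µM; growth read once vehicle control cultures reached saturation at 30 °C; 1 = growth at the plate median or of vehicle wells; lower values mean less growth of the strain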
Settings: S. cerevisiae deletion strains, growth OD

Measured: normalized growth

COc1c2occc2c(OC)c2c(=O)cc(C)oc12
inactive: locus YAL021C, strain ccr4, hits give low values 0.992 | locus YAL026C, strain drs2, hits give low values 0.985 | locus YAL030W, strain snc1, hits give low values 0.992 | locus YBL061C, strain skt5, hits give low values 0.992 | locus YBR009C, strain hhf1, hits give low values 0.963 | locus YBR021W, strain FUR4, hits give low values 0.958 | locus YBR023C, strain chs3, hits give low values 0.97 | locus YBR171W, strain sec66, hits give low values 0.987 | locus YBR229C, strain ROT2, hits give low values 1.01 | locus YBR231C, strain swc5, hits give low values 0.944 | locus YBR279W, strain paf1, hits give low values 0.978 | locus YCL011C, strain gbp2, hits give low values 0.967 | locus YCL016C, strain dcc1, hits give low values 0.986 | locus YCL029C, strain bik1, hits give low values 0.998 | locus YCL061C, strain MRC1, hits give low values 0.995 | locus YCL069W, strain vba3, hits give low values 0.977 | locus YCR088W, strain abp1, hits give low values 0.991 | locus YDL005C, strain med2, hits give low values 0.989 | locus YDL035C, strain GPR1, hits give low values 1.05 | locus YDL040C, strain nat1, hits give low values 0.992 | locus YDL074C, strain BRE1, hits give low values 1.06 | locus YDL101C, strain DUN1, hits give low values 1.02 | locus YDL134C, strain PPH21, hits give low values 1.05 | locus YDL185W, strain tfp1, hits give low values 1.01 | locus YDL192W, strain arf1, hits give low values 1.01 | locus YDR001C, strain nth1, hits give low values 0.991 | locus YDR069C, strain doa4, hits give low values 0.985 | locus YDR101C, strain arx1, hits give low values 0.988 | locus YDR137W, strain rgp1, hits give low values 1.01 | locus YDR159W, strain sac3, hits give low values 0.97 | locus YDR162C, strain NBP2, hits give low values 1.02 | locus YDR195W, strain ref2 1.14 | locus YDR297W, strain sur2, hits give low values 0.979 | locus YDR318W, strain mcm21, hits give low values 1.01 | locus YDR334W, strain swr1, hits give low values 0.994 | locus YDR335W, strain msn5, hits give low values 0.987 | locus YDR388W, hits give low values 1 | locus YDR502C, strain sam2, hits give low values 1.01 | locus YEL003W, strain gim4, hits give low values 0.938 | locus YEL037C, strain rad23, hits give low values 0.99 | locus YEL061C, strain CIN8 (second series), hits give low values 0.981 | locus YER015W, strain faa2, hits give low values 0.977 | locus YER016W, strain bim1, hits give low values 0.994 | locus YER110C, hits give low values 1 | locus YER111C, strain swi4, hits give low values 1 | locus YER155C, strain BEM2 (second series), hits give low values 0.881 | locus YER155C, strain BEM2, hits give low values 1 | locus YER167W, strain BCK2, hits give low values 1.01 | locus YFR010W, strain ubp6, hits give low values 0.986 | locus YGL078C, strain dbp3, hits give low values 1.01 | locus YGL086W, strain mad1, hits give low values 1 | locus YGL167C, strain pmr1, hits give low values 0.997 | locus YGL173C, strain kem1, hits give low values 0.977 | locus YGL227W, strain vid30, hits give low values 0.99 | locus YGL240W, strain doc1, hits give low values 0.955 | locus YGL248W, strain PDE1, hits give low values 1.04 | locus YGL253W, strain hxk2, hits give low values 0.958 | locus YGR135W, strain pre9, hits give low values 1 | locus YGR252W, strain gcn5, hits give low values 0.965 | locus YHR013C, strain ard1, hits give low values 0.975 | locus YHR027C, strain rpn1, hits give low values 0.987 | locus YHR030C, strain SLT2, hits give low values 1.02 and 0.987 | locus YHR079C, strain IRE1 (second series), hits give low values 1 | locus YHR079C, strain IRE1, hits give low values 0.996 | locus YHR094C, strain hxt1, hits give low values 1.01 | locus YHR129C, strain ARP1, hits give low values 1.01 | locus YHR142W, strain chs7, hits give low values 0.949 | locus YHR200W, strain rpn10, hits give low values 1.04 | locus YIL066C, strain RNR3, hits give low values 1.02 | locus YIL073C, strain SPO22, hits give low values 1.13 | locus YIL125W, strain kgd1, hits give low values 1.02 | locus YIR030C, strain dcg1, hits give low values 1.01 | locus YJL092W, strain hpr5, hits give low values 0.996 | locus YJL095W, strain BCK1 (second series), hits give low values 0.993 | locus YJL095W, strain BCK1, hits give low values 1.03 and 1 | locus YJL115W, strain asf1, hits give low values 0.996 | locus YJL129C, strain trk1, hits give low values 1.01 | locus YJL134W, strain LCB3, hits give low values 1.01 | locus YJL154C, strain vps35, hits give low values 0.995 | locus YJL164C, strain tpk1, hits give low values 0.965 | locus YJL166W, strain qcr8, hits give low values 0.945 | locus YJL168C, strain set2, hits give low values 1.01 | locus YJL187C, strain SWE1 (second series), hits give low values 1.02 | locus YJL187C, strain SWE1, hits give low values 0.99 | locus YJR043C, strain POL32, hits give low values 1.03 | locus YJR066W, strain TOR1, hits give low values 0.931 | locus YJR075W, strain HOC1, hits give low values 1.03 | locus YKL009W, strain mrt4, hits give low values 0.991 | locus YKL068W, hits give low values 1.01 | locus YKL085W, strain MDH1 (second series), hits give low values 1.01 | locus YKL085W, strain MDH1, hits give low values 1.01 | locus YKL160W, strain elf1, hits give low values 0.963 | locus YKR001C, strain vps1, hits give low values 1.02 | locus YKR026C, strain gcn3, hits give low values 0.995 | locus YKR091W, strain srl3, hits give low values 0.998 | locus YLL001W, strain dnm1, hits give low values 0.949 | locus YLL026W, hits give low values 0.999 | locus YLL041C, strain sdh2, hits give low values 0.998 | locus YLR027C, strain aat2, hits give low values 0.99 | locus YLR039C, strain RIC1, hits give low values 1.18 | locus YLR058C, strain SHM2, hits give low values 1.01 | locus YLR102C, strain apc9, hits give low values 1.01 | locus YLR113W, strain HOG1, hits give low values 1.07 | locus YLR221C, strain rsa3, hits give low values 0.963 | locus YLR258W, strain gsy2, hits give low values 0.943 | locus YLR262C, strain YPT6 (second series), hits give low values 0.985 | locus YLR268W, strain sec22, hits give low values 0.999 | locus YLR320W, strain mms22, hits give low values 0.941 | locus YLR342W, strain FKS1, hits give low values 0.994 | locus YLR357W, strain rsc2, hits give low values 1.01 | locus YLR370C, strain arc18, hits give low values 0.996 | locus YLR371W, strain rom2, hits give low values 1.02 | locus YLR384C, strain iki3, hits give low values 0.986 | locus YLR418C, strain cdc73, hits give low values 1.04 | locus YML016C, strain PPZ1, hits give low values 1.01 | locus YML032C, strain rad52, hits give low values 1 | locus YML120C, strain ndi1, hits give low values 0.972 | locus YML124C, strain tub3, hits give low values 0.999 | locus YMR058W, strain fet3, hits give low values 0.975 | locus YMR078C, strain ctf18, hits give low values 1.02 | locus YMR125W, strain sto1, hits give low values 1.04 | locus YMR129W, hits give low values 1 | locus YMR205C, strain PFK2, hits give low values 0.985 | locus YMR223W, strain ubp8, hits give low values 0.992 | locus YMR231W, strain pep5, hits give low values 0.999 | locus YMR307W, strain GAS1, hits give low values 1.17 | locus YNL067W, strain RPL9B, hits give low values 0.986 | locus YNL128W, strain TEP1, hits give low values 1.02 | locus YNL153C, strain GIM3, hits give low values 1 | locus YNL183C, strain NPR1, hits give low values 0.949 | locus YNL209W, strain ssb2, hits give low values 0.977 | locus YNL233W, strain BNI4, hits give low values 1.03 | locus YNL248C, strain rpa49, hits give low values 0.989 | locus YNL250W, strain rad50, hits give low values 1.05 | locus YNL271C, strain bni1, hits give low values 1.01 | locus YNL298W, strain CLA4, hits give low values 1.02 | locus YNL307C, strain MCK1, hits give low values 1 | locus YNL322C, strain KRE1 (second series), hits give low values 0.998 | locus YNR049C, strain mso1, hits give low values 1 | locus YNR052C, strain pop2, hits give low values 1.01 | locus YOL012C, strain htz1 1.05 | locus YOL147C, strain pex11, hits give low values 1.01 | locus YOR001W, strain rrp6, hits give low values 0.946 | locus YOR061W, strain CKA2, hits give low values 1.02 | locus YOR069W, strain VPS5, hits give low values 1 | locus YOR070C, strain gyp1, hits give low values 0.988 | locus YOR080W, strain dia2, hits give low values 0.987 | locus YOR083W, strain WHI5, hits give low values 0.942 | locus YOR106W, strain vam3, hits give low values 0.966 | locus YOR136W, strain idh2, hits give low values 1.02 | locus YOR144C, strain elg1, hits give low values 1.01 | locus YOR184W, strain ser1, hits give low values 1.02 | locus YOR231W, strain MKK1, hits give low values 0.997 | locus YOR265W, strain rbl2, hits give low values 0.989 | locus YOR270C, strain vph1, hits give low values 0.839 | locus YOR290C, strain snf2, hits give low values 0.958 | locus YOR316C, strain cot1, hits give low values 1.03 | locus YPL051W, strain arl3, hits give low values 0.972 | locus YPL078C, strain atp4, hits give low values 0.951 | locus YPL106C, strain sse1, hits give low values 0.961 | locus YPL240C, strain hsp82, hits give low values 0.989 | locus YPL241C, strain CIN2, hits give low values 1.01 | locus YPL256C, strain CLN2, hits give low values 1.03 | locus YPR119W, strain clb2, hits give low values 1.01 | locus YPR141C, strain kar3, hits give low values 1.01 | locus YPR163C, strain tif3, hits give low values 0.992 | locus YPR167C, strain met16, hits give low values 1.02 | strain wtn01, hits give low values 0.999
active: locus YDR392W, strain spt3, hits give low values 0.734 | locus YNL071W, strain lat1, hits give low values 0.912
